# BLM helicase inh = inhibitors of human Bloom syndrome helicase BLM; recombinant BLM DNA unwinding, fluorescence dequenching; Potency, µM (doses to about 56.1 µM), for inactives: at the highest dose activity change, negative = inhibition, actives largely listed as inhibitors; 350,000 compounds, 0.2% hits;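 further: plate controls were vehicle for no effect and no enzyme for full effect; nearly all actives have a fitted effect of over 35% in size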
# WRN helicase inh = blocks human WRN helicase; Q14191; WRN helicase unwinding, fluorescent forked duplex, kinetic; Potency, µM (series often up to 114 µM), for the others: top-dose activity change, negative = inhibition, actives largely listed as inhibitors; 360,000 compounds, 0.46% hits; further: on the % scale 0 is the no-effect control and ±100 the full control effect; nearly all actives have a fitted effect of over 55% in size
#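 Enzyme (20 nM final) and test compound sit together 15 min at room temperature before substrate addition. Substrate is a single-forked duplex oligonucleotide (100 nM) labelled with fluorophore and quencher, with 2 mM ATP; helicase unwinding raises red fluorescence, read kinetically.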
# GCN5L2 inh = GCN5L2 (KAT2A) acetyltransferase inhibition. Q92830. GCN5L2 HAT assay, ThioGlo1 CoA-SH fluorescence. Potency, µM (top dose mostly 58.9 µM), inactives show at the highest dose activity change, negative = inhibition, actives largely listed as inhibitors. 390,000 compounds, 0.21% hits. AID 504327; further: on the % scale 0 is the no-effect control and ±100 the full control effect
#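 ThioGlo1-coupled HAT assay: 20nM GCN5L2, 70uM acetyl-CoA, 75uM H3(1-25) peptide, pH 7.5. Fluorescence read at 340/540nm at start and after 20 min at room temperature.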
# RECQ1 inh = blocks DNA unwinding by human RECQ1 | RECQ1 DNA unwinding, red fluorescence kinetic read | Potency, µM (top dose mostly 57.3 µM), without a hit: at the highest dose activity, negative = inhibition, most hits filed as inhibitors | 240,000 compounds, 0.54% hits | P46063;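 further: plate controls were vehicle for no effect and no enzyme for full effect; nearly all actives have a fitted effect of over 30% in size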
#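 RECQ1T1 50 nM; forked duplex (20 bp + 30-nt ss tails) 200 nM, ATP 2 mM final; pH 8.0, 2 mM MgCl2, 2.5 ug/ml poly(dI-dC); 15 min compound preincubation; discontinuous kinetic read over 2 h at RT.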
# ERG-DNA inh = inhibitors of human ERG Ets domain-DNA interaction. Potency, µM (doses to about 76.9 µM), for the others: at the top dose FP activity, negative = inhibition, most hits filed as inhibitors. fluorescence polarization, His-ERG Ets domain / labelled DNA. 370,000 compounds, 0.028% hits. P11308; active means well fitted inhibition curve with a large enough effect in the polarisation, with a control signal flat; inconclusive means small, poorly fitted or top-dose-only effect, or effect the other way, or a change in a side signal; inactive means no such curve, though single readings can be large or run the other way; the % refers to the polarisation;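 further: polarization taken with two DNA probes labelled with fluorescein and Texas red; % of control where 0% means no effect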
#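 His-tagged ERG Ets domain (1 uM in the protein solution; 300mM KCl, 50mM Tris-HCl, 1mM EDTA, 1mM DTT, pH 7.5) received compound, then a probe mix of 5 nM fluorescein-DNA and 100nM Texas-615-DNA. Fluorescence polarization was read for both dyes.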
# APEX1 inh = blocks human APE1 abasic DNA cleavage; P27695; recombinant APE1, TAMRA/BHQ-2 abasic DNA cleavage fluorescence; Potency, µM (titrated, usually from 65.8 µM), inactives show at the highest dose activity change, negative = inhibition, most hits filed as inhibitors; 350,000 compounds, 0.35% hits;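 further: plate controls were vehicle for no effect and reference inhibitor for full effect; nearly all actives have a fitted effect of over 55% in size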
# Target sequence (P27695 whole entry, looked up): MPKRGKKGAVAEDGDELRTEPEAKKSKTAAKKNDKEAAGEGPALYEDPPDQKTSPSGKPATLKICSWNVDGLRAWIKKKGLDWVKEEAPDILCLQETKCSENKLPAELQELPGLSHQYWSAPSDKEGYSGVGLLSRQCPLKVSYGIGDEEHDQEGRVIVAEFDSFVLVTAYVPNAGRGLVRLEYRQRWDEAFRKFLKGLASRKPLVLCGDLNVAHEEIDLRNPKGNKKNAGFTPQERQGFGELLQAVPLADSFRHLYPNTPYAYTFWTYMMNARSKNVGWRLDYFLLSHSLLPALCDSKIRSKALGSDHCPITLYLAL
#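 Substrate: short duplex with […] THF abasic site, 5'-TAMRA and 3'-BHQ-2, 50 nM final. APE1 at 0.75 nM, preincubated 15 min RT with compound. Fluorescence increase from first to third read measured activity.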
# * = called active by the depositor; i = inactive; ? = inconclusive; . = no result shown; ! = not confirmed by another sample; [ ] = dose if it differs, or a comment. Hits are enriched below; roughly 0.88% of the tested compounds scored in any of these assays. Unless noted, the call rests on the fitted dose curve; in most records, active means well fitted curve in the direction sought with a large enough effect; inconclusive means small, poorly fitted or top-dose-only effect, or another doubt; inactive means no such curve, though single readings can be large; an effect the other way counts as inactive or inconclusive. Potency means the concentration at half of the fitted maximal effect.
SMILES,BLM helicase inh,WRN helicase inh,GCN5L2 inh,RECQ1 inh,ERG-DNA inh,APEX1 inh
O=c1cc(-c2ccsc2)oc2cc(-c3ccc4c(c3)OCO4)ccc12,.,25µM*,0%,.,-25%,13%
O=C1CC(c2ccc(O)cc2)Oc2cc(O)ccc21 (centres undefined),.,0%,.,.,8%,.
CCOc1ccccc1NC(=O)Cc1coc2c(C)c(C)ccc12,-3%,.,1%,.,2%,.
COc1cccc(/C=N/Nc2ncnc3c2[nH]c2ccc(C)cc23)c1OC,14µM*,?,-20%,-8%,0%,2%
CC(=O)N1CCC[C@@]2(CCN(C(c3ccccc3)c3ccccc3)C2)C1,7%,.,4%,0%,.,4%
O=C(CCN1CCN(c2ccccc2)CC1)N/N=C/c1ccc(O)c(O)c1O,11µM*,40µM*,-22%,i,3%,2%
Cc1onc(-c2ccccc2)c1C(=O)OCC(=O)c1ccc[nH]1,.,0%,.,.,.,.
O=C(O)CCN1C(=O)/C(=C2\C(=O)N(Cc3ccccc3Cl)c3ccccc32)SC1=S,-21%,.,5%,.,.,7.5µM*
CC(=O)OCCn1c2nc(=O)[nH]c(=O)c-2nc2cc(C)c(C)cc21,-3%,2%,?,-5%,35µM*,5%
Cc1ccc(CNC(=O)c2c[nH]n3c(=O)c(Cc4ccc(F)cc4Cl)c(C)nc23)cc1,?,.,35µM*,.,0%,.
CC(=O)Nc1c(S(=O)(=O)c2ccccc2)c2nc3ccccc3nc2n1Cc1ccccc1,-3%,-5%,-7%,-4%,-3%,-9%
c1nc(NC2CCNCC2)c2cc(-c3ccoc3)ccc2n1,57%,.,20µM*,8%,.,0%
CNC(=O)OCc1cocc1COC(=O)NC,.,-4%,.,.,.,.
CCOC(=O)NC1(NCC(C)C)Oc2ccccc2O1,0%,-13%[57.1 µM],-3%,?,6%,?
Cc1ccc(NC(=O)CN(C)C(=O)Cn2cc(C(F)(F)F)ccc2=O)cc1,2%,-3%,2%,-1%,-12%,-4%
COc1ccc(Cl)cc1Nc1nnc(-c2ccncc2)s1,-6%,-5%,?,.,6%,8.4µM*
CS(=O)(=O)c1sc(C#N)c2c1C(=O)CC(c1ccccc1)C2 (centres undefined),-13%,40µM*,-4%,-7%,6%,-2%
Cc1cc(C)n2c(=S)[nH]nc2n1,0%,56µM*,25µM*,-2%,-19%,8%
COc1ccc(S(=O)(=O)Nc2ccc(O)c3ccccc23)cc1,0%,79µM*,-13%,-3%,-3%,3%
CC(C)(C)n1ncc2c(=O)n(Cc3cc(C(F)(F)F)ccc3Cl)cnc21,.,.,.,.,.,1%
COCCNC(=O)C(=O)Nc1ccc2nc3n(c(=O)c2c1)CCCCC3,1%,.,-3%,.,13%,.
O=C(O)c1cc2c(s1)-c1ccccc1OC2,2%,-35%[57.1 µM],-28%,-7%,2%,-5%
COc1cccc(N=Nc2c(=O)[nH]n3c(=O)c4c([nH]c23)CCC4)c1,-22%,?,-14%,-16%,18%,?
Cn1nnnc1SCC(=O)NCc1ccco1,-5%,-7%,-2%,-2%,-3%,2%
Cn1cccc1/C=C1\SC(=S)N(NC(=O)c2ccccc2O)C1=O,-4%,?,-8%,-1%,3%,-1%
SMILES,BLM helicase inh,WRN helicase inh,GCN5L2 inh,RECQ1 inh,ERG-DNA inh,APEX1 inh
c1ccc(-c2noc(CCC3CCCC3)n2)cc1,1%,-1%,-7%,22%,-1%,1%
O=C(O)CNS(=O)(=O)c1ccc2c3c(cccc13)C(=O)N2,-10%,56µM*,?,.,1%,?
CCCCCCCC/C=C\CCCCCCCCCCCC(=O)O,-14%,.,8.9µM*,-23%,.,-10%
S=c1[nH]nc(-c2cc(-c3ccccc3)n[nH]2)n1/N=C/C(Br)=C/c1ccccc1,-20%,45µM*,?,-4%,1%,3%
COc1cc(-c2nnc(COC(=O)c3cc(C)no3)o2)cc(OC)c1OC,-6%,-8%,?,.,-2%,-5%
COc1ccc(C2=CC3=C(Br)C(=O)C(C)(OC(=O)c4ccco4)C(=O)C3=CO2)cc1 (centres undefined),2%,45µM*,20%,-23%,27%,16%
NC[C@@H]1CC[C@@H](N)[C@@H](O[C@H]2[C@H](O)[C@@H](O[C@H]3O[C@H](CO)[C@@H](O)[C@H](N)[C@H]3O)[C@H](N)C[C@@H]2N)O1,.,.,.,.,.,1%
CCn1c(CSc2nccn2C)nc2cc(C(=O)O)ccc21,-4%,79µM*,0%,-10%,?,16%
O=C(COCc1cc(-c2ccco2)on1)Nc1cccc(O)c1,0%,.,1%,.,1%,.
CCOC(=O)CSc1nc2c(sc3cccc(F)c32)c(=O)n1Cc1ccc(OC)cc1,-1%,.,-2%,.,-8%,.
CCOC(=O)COc1ccc(CC)cc1C(=O)c1ccn2nc(-c3ccc(C)cc3)cc2n1,-4%,.,-11%,.,1%,.
O=c1c(-c2ccc(F)cc2)nc2cnc(N3CCOCC3)nc2n1CCc1ccccc1,0%,.,-19%,-8%,.,-1%
NC=O,.,.,.,-3%,.,4%
O=C1[C@H]2[C@H]3[C@H](O)[C@H](O)C/C(=N/OC[C@@H](O)COCc4ccco4)[C@@H]3CC[C@@H]2C(=O)N1Cc1ccccc1,1%[12.4 µM],.,.,-1%[11.5 µM],.,?
CCCCCCN(C(=O)CCCCCN1C(=O)NC(c2ccc(C3CCCCC3)cc2)C(C(=O)OCc2ccccc2)=C1C)C(C(=O)NCCCC)c1ccc(OCC(=O)OC)c(C(=O)OC)c1 (centres undefined),-9%,.,-22%,-12%,.,0.45µM*!
COc1cc2c(cc1NC(=O)CSc1ccccc1)oc1ccccc12,-9%,-6%,-5%,-2%,14%,-4%
O=C(Nc1ccc(Br)cc1)c1cnn2c1NC(=C1CC1)C=C2C(F)F,.,.,.,.,.,16%
N#Cc1ccc(CN2CC[C@@]3(CCCN(S(=O)(=O)c4ccccc4)C3)C2)cc1,3%,.,-9%,-8%,.,3%
O=[N+]([O-])c1cc2c(cc1/C=N/n1c(-c3ccccc3)n[nH]c1=S)OCO2,18µM*,-21%,-8%,-13%,7%,-2%
Cc1ccc(C2C3=C(CCCC3=O)Nc3[nH]c(=S)[nH]c(=O)c32)cc1 (centres undefined),0%,4%,22µM*,-9%,3%,-1%
